Data taken from PubChem BioAssay AID493027 (The Scripps Research Institute Molecular Screening Center, 2011).
Hit rate of the full screen: of about 2,000 compounds, about 45 (2%) were called active. The list comes from a sample in which actives are over-represented; it also holds similar structures and randomly drawn compounds. Values without a mark were called inactive.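 The calls were made as follows: active = inhibition above the screen-wide mean inhibition plus 3 SD (cut at about 44% in these data); inactive = the rest.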

target: Perilipin-1 (Homo sapiens) + 1-acylglycerol-3-phosphate O-acyltransferase ABHD5 (Homo sapiens) (UniProt O60240+Q8WTS1); experiment: ABHD5-PLIN1 interaction inhibitors, pilot screen, cell lysate, split luciferase complementation, luminescence, NIH validation set (AID 493027);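 as to inhibition: 0% = DMSO wells with the 100% control not disclosed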; conditions: split G. princeps luciferase complementation, 4 h; at 7.9 µM, stronger effect = higher value
Sequence (O60240 whole entry, looked up): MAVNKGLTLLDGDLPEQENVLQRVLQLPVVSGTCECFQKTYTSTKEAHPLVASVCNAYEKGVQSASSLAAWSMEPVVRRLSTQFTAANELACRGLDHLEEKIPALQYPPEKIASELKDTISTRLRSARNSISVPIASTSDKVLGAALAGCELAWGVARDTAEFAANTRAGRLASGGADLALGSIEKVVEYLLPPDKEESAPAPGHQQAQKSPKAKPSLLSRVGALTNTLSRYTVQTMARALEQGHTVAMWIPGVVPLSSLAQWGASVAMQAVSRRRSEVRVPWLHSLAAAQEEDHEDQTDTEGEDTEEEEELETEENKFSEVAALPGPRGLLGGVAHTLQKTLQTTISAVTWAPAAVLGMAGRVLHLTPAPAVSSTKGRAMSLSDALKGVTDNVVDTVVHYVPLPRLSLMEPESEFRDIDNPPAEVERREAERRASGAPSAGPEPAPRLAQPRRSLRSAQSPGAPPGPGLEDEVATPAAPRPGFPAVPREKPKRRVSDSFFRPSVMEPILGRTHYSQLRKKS
Sequence (Q8WTS1 whole entry, looked up): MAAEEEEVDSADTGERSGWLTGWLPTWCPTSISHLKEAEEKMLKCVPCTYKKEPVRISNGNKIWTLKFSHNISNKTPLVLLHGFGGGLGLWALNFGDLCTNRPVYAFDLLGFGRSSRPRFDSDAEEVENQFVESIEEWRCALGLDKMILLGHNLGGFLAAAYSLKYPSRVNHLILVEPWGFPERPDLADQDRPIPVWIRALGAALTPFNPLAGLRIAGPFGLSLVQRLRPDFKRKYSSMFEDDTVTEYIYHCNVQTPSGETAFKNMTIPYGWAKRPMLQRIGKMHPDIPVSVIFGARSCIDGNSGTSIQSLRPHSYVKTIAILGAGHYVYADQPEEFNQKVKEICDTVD

Compound | inhibition
C[C@H](NC(=O)Nc1ccccc1F)C(=O)O | -0.07%
Cc1ccc(S(=O)(=O)N[C@@H](Cc2ccccc2)C(=O)CCl)cc1 | 82.3% (active)
CCCC(=O)Nc1ccccc1NC(C)=O | -6.46%
O=C(/C=C/c1ccccc1)c1ccccc1 | 61.4% (active)
OCCC1CN(Cc2nc(-c3ccccc3)cs2)CCN1Cc1ccc(F)cc1 (configuration not stated) | -1.6%
O=C(/C=C/c1ccccc1)/C=C/c1ccccc1 | 88.9% (active)
CC(C)(C)OC(=O)N1CC(O)CC1C(=O)OCC(=O)c1ccc(Cl)cc1 (configuration not stated) | -9.04%
CCOc1cccc(N2C(=O)CC(N(CCc3ccc(OC)c(OC)c3)C(=O)CC)C2=O)c1 (configuration not stated) | -6.24%
O=C(O)c1cc(-c2ccccc2)nc2ccccc12 | -6.78%
Cc1ccc(S(=O)(=O)N[C@@H](C)C(=O)N2CCC(C(=O)N3CCC[C@H]3C(=O)O)CC2)cc1 | -8.3%
COc1ccc(Cc2noc(CN(C)CC3(N4CCOCC4)CCCCC3)n2)cc1OC | -1.95%
COc1cccc(OC2OC3COC(C)(C)OC3C(O)C2NC(C)=O)c1 (configuration not stated) | -10.2%
Fc1ccc(-n2cc(CNCCc3ccccn3)c(-c3ccccc3Cl)n2)cc1 | 1.9%
COc1cc(NC(=S)NN2CCN(C)CC2)cc(OC)c1OC | -10%
Oc1[nH]c2ccccc2c1C1=NCCCC1 | -6.01%
O=P(c1ccccc1)(c1ccccc1)c1nc(-c2ccc(Cl)cc2)oc1N1CCOCC1 | 2.59%
COc1cccc2c(=O)c3ccccc3oc12 | -14.7%
CC1(C)c2ccccc2N2CC(=O)N(CC(N)=O)C21C (configuration not stated) | 4.18%
COC(=O)c1ccc(=O)n(Cc2ccco2)c1 | 12.2%
O=C1C(Cc2c[nH]c3ccccc23)NC(=S)N1Cc1ccccc1 (configuration not stated) | -4.43%
COc1ccc(C(=O)/C=C/c2ccc(OC(=O)c3cc(OC)c(OC)c(OC)c3)cc2)cc1 | 26.9%
COc1ccc(C=O)c(OC)c1 | 0.71%
COc1ccc2c(c1)CC[C@@H]1[C@@H]2CC[C@]2(C)C(=O)CC[C@@H]12 | -10.8%
O=C1C=CC(=O)C(C2=C3C(=O)N(CCc4ccccc4)CC(=O)N3CCC2)=C1 | 68.9% (active)
Cc1cc(O)c2/c(=N\N)c(-c3csc(C)n3)coc2c1 | 5.2%
CC(C)C12CN3CC(C(C)C)(CN(C1)C3c1ccccc1)C2O (configuration not stated) | -10.6%

Compound | inhibition
CS(=O)(=O)Oc1ccc2c(c1)O/C(=C\C=C\c1ccccc1)C2=O | 58.8% (active)
COc1cc2c3c(c1)C1(C(=O)N3C(C)(C)C=C2C)C(C#N)=C(N)Oc2cc(C)oc(=O)c21 (configuration not stated) | -0.82%
CCN(CC)C(=O)c1ccc(O)c(OC)c1 | -1.24%
COC(=O)C1=C(C)N(Cc2ccco2)C(=O)/C1=C\c1ccc([N+](=O)[O-])cc1 | 86% (active)
COC(=O)c1cc(COc2ccc3ccc(=O)oc3c2)c(C)o1 | -9.09%
O=C(O)/C=C/c1ccc(O)c(O)c1 | -2.22%
CC(C)=CCC/C(C)=C/CC/C(C)=C/CC/C(C)=C/CC1=C(C)C(=O)c2ccccc2C1=O | 18.4%
COC(=O)C1=C(C)NC(C)=C(C(=O)OC)C1c1ccccc1[N+](=O)[O-] | active
CC(CCCC(C)(C)O)NC(=O)c1ccc(OC2CCN(C(=O)C3CC3)CC2)cc1 (configuration not stated) | -7.27%
O=c1c(-c2ccc3c(c2)OCCO3)coc2cc(OC3OC(CO)C(O)C(O)C3O)ccc12 (configuration not stated) | -4.41%
CCCCNC(=O)NS(=O)(=O)c1ccc(C)cc1 | -10.7%
COc1ccc(O)c(C(=O)/C=C/c2cc3ccccc3o2)c1 | 66.9% (active)
O=C(/C=C/c1ccc2c(c1)OCCCO2)c1ccc2ccccc2c1O | 17.8%
O=C(/C=C/c1ccc2c(c1)OCO2)c1ccccn1 | 51.3% (active)
COc1cc(/C=C/C(=O)CC(=O)/C=C/c2ccc(O)c(OC)c2)ccc1O | 50.4% (active)
CC1(C)C(C=C(Cl)Cl)C1C(=O)N1CCN(Cc2ccccc2)CC1 (configuration not stated) | -10.6%
COc1ccc2[nH]c3c(=O)n(/N=C/[C@H]4C(C)C=C(C)CC4C)c(=O)[nH]c3c2c1 (some centres not stated) | 23.9%
CCC1(c2ccccc2)NC(=S)N(c2ccc(C)c(C)c2)N1 (configuration not stated) | -0.55%
COc1cc(OC)cc(C(=O)N[C@@H](CCSC)c2nc3ccccc3[nH]2)c1 | 2.97%
c1ccc2c3c(c(CN4CCCCC4)cc2c1)COC3 | -4.68%
CCC(C)NCCOc1ccccc1C (configuration not stated) | -6.76%
CN1[C@@H]2CC[C@H]1CC(OC(=O)C(CO)c1ccccc1)C2 (some centres not stated) | -16.1%
Cc1ccccc1C(=O)NNc1ncnc2c1cnn2C | -10.4%
N#C/C(=C\c1ccc(O)c(O)c1)C(=O)NCCCc1ccccc1 | 37.9%
CCOC(=O)C1CCCN(Cc2nc(Cc3cccc(F)c3)no2)C1 (configuration not stated) | -4.38%
COC(=O)c1cc(=O)c2ccc(OC)cc2o1 | -10.3%

Compound | inhibition
Cc1ccc2c(c1)OC(=O)CC2c1ccccc1 (configuration not stated) | -5.39%
O=C(NCc1ccccc1Cl)NC(=O)c1ccccc1 | -2.42%
CC1(C)CC(CC(=O)Nc2nccs2)(c2ccccc2)CCO1 (configuration not stated) | -1.2%
CN=C1c2cc3cc(OC)ccc3n2CCN1C | 3.44%
COc1cc(=O)n(C)c2ccccc12 | -0.74%
O=C(OCCN1CCCC1)C1(c2ccccc2)CCCC1 | -8.49%
O=C(Nc1ccccc1)OCC1CCCN2CCCCC12 (configuration not stated) | -5.9%
CC(=O)c1c(C)c(C)c2n1CCn1c(C)ccc1-2 | 5.75%
CC(C)C1Cc2[nH]c(=O)c(C(=O)O)cc2CO1 (configuration not stated) | -7.52%
CCc1ccc(/C=C2\SC(=S)N(CCC(=O)N3CCN(C)CC3)C2=O)cc1 | -12.7%
COc1ccc(C(=O)Nc2ccc(OC)c([N+](=O)[O-])c2)cc1Br | 0.74%
COc1cc(/C=C/C(=O)O)cc(S(=O)(=O)NCCCO)c1OC | -7.07%
COc1cc2c3c(c1)C(C)CC(C)(C)N3C(=O)C2=O (configuration not stated) | 6.69%
CC(=O)c1cccc(NC(=O)N[C@@H](CC(C)C)C(=O)O)c1 | -3.15%
COc1ccc(C2OC(=O)Cc3cc(OC)c(OC)cc32)cc1 (configuration not stated) | -1.64%
Cc1ccc(C2=NOC(=O)/C2=C\C=C\c2ccccc2)cc1 | 95.6% (active)
O=C(/C=C/c1ccco1)N1CCN(c2ccccc2)CC1 | 4.55%
COc1ccc(/C=C2\CC/C(=C\c3ccc(OC)c(OC)c3)C2=O)cc1OC | 59.1% (active)
COc1ccc(C2C(=O)c3ccccc3C2=O)cc1 | -2.92%
COc1ccc(C(=O)OCc2cc3cccc(C)c3[nH]c2=O)cc1 | -1.47%
CC(=O)NCCCCCCNC(C)=O | 3.05%
CC1(C)CC(O)(CNCc2ccc3c(c2)OCO3)CCO1 (configuration not stated) | -11.9%
Nc1ccc(S(N)(=O)=O)cc1N | 1.88%
COc1ccc(CCN(C)CC(=O)Nc2cc(C)nc3ccccc23)cc1OC | 3.27%
Cn1cc(C2N3CC4(C)CN2CC(C)(C3)C4=O)c2ccccc21 (configuration not stated) | -7.09%
COC(=O)c1cc(C(=O)NCCC(C)C)cc([N+](=O)[O-])c1 | -28.2%

Compound | inhibition
O=C(/C=C/Sc1ccccc1)c1ccccc1 | 81.5% (active)
COc1cccc(/C=C/C(=O)c2c(O)cc(C)oc2=O)c1O | 47.8% (active)
CC(=O)Nc1ccc(CN2CCN(C3CCCCC3)C(CCO)C2)cc1 (configuration not stated) | -3.02%
COc1cc(C2C(C(C)=O)=C(O)C(=O)N2c2ccc(C)cc2)ccc1O (configuration not stated) | -3.68%
Nc1cc(-c2ccncc2)c[nH]c1=O | 49% (active)
Oc1ccccc1OCCOc1ccccc1OCCOc1ccccc1O | 8.26%
CC1(C)CC(C(CC(=O)N2CCCC2)Cc2ccccc2)CCO1 (configuration not stated) | -12.5%
Cc1cc(-c2nn(-c3ccccc3F)cc2CN2CCC(O)CC2)c(C)s1 | -2.82%
COc1ccc(C(=O)N2c3cc4c(cc3C(C)=CC2(C)C)OCO4)cc1 | -4.62%
COc1ccc2oc(=O)c(C(=O)Nc3ccccc3-c3ccccc3)cc2c1 | -7.96%
O=C(NCCN1CCCCC1)c1c(O)c2ccccc2[nH]c1=O | -2.32%
COc1ccccc1/C=C/C(=O)c1c2c(c(C)[nH]c1=O)CCCC2 | 28.8%
O=C(O)c1cc2cc(Cl)cc(Cl)c2oc1=O | 1.22%
Cc1ccc(NC(=O)CSc2nc(O)c(Cc3ccccc3)c(=O)n2-c2ccccc2)cc1 | 5.86%
COc1ccc(CCN=C(N)C(C)c2ccccc2)cc1OC (configuration not stated) | -12.2%
O=C1c2ccccc2C2(c3ccccc3)NCCN12 (configuration not stated) | 0.96%
CCN1/C(=C/C=C/C=C/c2sc3ccccc3[n+]2CC)Sc2ccccc21 | 52.7% (active)
O=c1c2ccccc2nnn1Cc1cccc2ccccc12 | 7.22%
COc1ccc(NC(=O)C2CCCN2C(=O)OC(C)(C)C)cc1 (configuration not stated) | -11.3%
CCCCc1oc2ccccc2c1C(=O)c1cc(I)c(OCCN(CC)CC)c(I)c1 | -6.98%
Cc1ccccc1C(=O)NCC(=O)O | 0.22%
CCc1oc2ccccc2c1C(=O)c1cc(Br)c(O)c(Br)c1 | 57.3% (active)
C[C@]12CCC3C(CC=C4C[C@@H](O)CC[C@@]43C)C1CCC2[C@]1(C)CCC(=O)O1 (some centres not stated) | 0.59%
CCN(CCCCCN(C)C)Cc1cc2ccccc2o1 | -7.75%
